Experimental data published in the antibiotic and cytotoxicity screens of Wong et al. (2023).
Screen size: about 39,000 compounds; about 3,300 (8.5%) were called active. What follows is part of a selection rich in actives, with near analogues and random picks from the rest.

The molecules below were run on HepG2 (assay: cytotoxicity call (relative viability < 0.9)). Conditions: 10 µM.
For COCCOC(=O)N1C(=O)[C@@]2(c3cc(C#CC4=CCCCC4)ccc31)[C@H](c1ccc(OCCO)cc1)N1[C@H](c3ccccc3)[C@H](c3ccccc3)OC(=O)[C@H]1[C@@H]2C(=O)N1CCCCCCC1, the cytotoxicity call was “inactive”.
For COc1ccc(NC(=O)Nc2ccc3c(c2)C(=O)N([C@@H](C)CO)C[C@H](C)[C@H](CN(C)C(=O)Nc2cccc4ccccc24)O3)cc1, the cytotoxicity call was “active”.
For Cc1ccc(S(=O)(=O)N(C)C[C@H]2OCCCC[C@@H](C)Oc3ccc(NC(=O)Nc4ccc5c(c4)OCO5)cc3C(=O)N([C@H](C)CO)C[C@@H]2C)cc1, the cytotoxicity call was “inactive”.
C[C@@H]1CN([C@H](C)CO)C(=O)c2cccc(NS(=O)(=O)c3cccs3)c2O[C@H]1CN(C)C(=O)Nc1cccc2ccccc12 was tested, and the cytotoxicity call was “inactive”.
With O=C(C[C@H]1C[C@H]2c3cc(NC(=O)NC4CCCC4)ccc3O[C@H]2[C@H](CO)O1)NCc1ccc(-c2ccccc2)cc1 the cytotoxicity call was “inactive”.
In the case of C[C@@H]1CCCCO[C@H](CN(C)C(=O)Nc2cccc3ccccc23)[C@H](C)CN([C@H](C)CO)C(=O)c2cc(NS(=O)(=O)c3ccccc3)ccc2O1, the cytotoxicity call is reported as “active”.
C[C@@H]1CN([C@@H](C)CO)C(=O)Cc2cc(NC(=O)Cc3ccccc3)ccc2O[C@@H]1CN(C)Cc1ccc(Oc2ccccc2)cc1 was tested, and the cytotoxicity call was “active”.
With NNCCc1ccccc1 the cytotoxicity call was “inactive”.
For CNC[C@@H]1OCCCC[C@H](C)Oc2ccc(NC(=O)Nc3ccc(C(F)(F)F)cc3)cc2C(=O)N([C@H](C)CO)C[C@H]1C, the cytotoxicity call was “inactive”.
In the case of C[C@H]1CCCCO[C@@H](CN(C)Cc2ccccc2)[C@@H](C)CN([C@@H](C)CO)C(=O)c2cc(NC(=O)Nc3cccc4ccccc34)ccc2O1, the cytotoxicity call is reported as “active”.
With C[C@H](CO)N1C[C@H](C)[C@H](CN(C)C(=O)CN(C)C)Oc2cc(-c3cncnc3)ccc2S1(=O)=O the cytotoxicity call was “inactive”.
For C[C@@H]1CN([C@H](C)CO)C(=O)c2cc(NC(=O)Nc3ccc(C(F)(F)F)cc3)ccc2O[C@H]1CN(C)Cc1ccc(C(=O)Nc2ccccc2N)cc1, the cytotoxicity call was “inactive”.
For COc1ccc(S(=O)(=O)Nc2ccc3c(c2)CC(=O)N([C@@H](C)CO)C[C@H](C)[C@@H](CN(C)Cc2ccc(Oc4ccccc4)cc2)O3)cc1, the cytotoxicity call was “active”.
For CCOC(=O)/C=C(C)/C=C/C=C(C)/C=C/c1c(C)cc(OC)c(C)c1C, the cytotoxicity call was “inactive”.
COc1ccc(S(=O)(=O)Nc2cccc3c2O[C@@H](CN(C)C(=O)Nc2c(C)noc2C)[C@H](C)CN([C@@H](C)CO)C3=O)cc1 was tested, and the cytotoxicity call was “inactive”.
With C[C@H](CO)N1C[C@H](C)[C@H](CN(C)C(=O)Nc2cccc3ccccc23)OCCCC[C@H](C)Oc2ccc(NS(=O)(=O)c3ccc(Cl)cc3)cc2C1=O the cytotoxicity call was “inactive”.
For O=C(C[C@@H]1CC[C@@H]2[C@H](COC[C@H](O)CN2Cc2cccc(C(F)(F)F)c2)O1)NCCc1ccncc1, the cytotoxicity call was “inactive”.
For COc1ccc(NC(=O)N(C)C[C@H]2OCCCC[C@@H](C)Oc3ccc(NC(=O)Nc4c(C)noc4C)cc3C(=O)N([C@@H](C)CO)C[C@H]2C)cc1, the cytotoxicity call was “inactive”.
In the case of C[C@@H]1CN([C@H](C)CO)C(=O)Cc2cc(NC(=O)NC3CCCCC3)ccc2O[C@@H]1CN(C)C(=O)Nc1ccc(C(F)(F)F)cc1, the cytotoxicity call is reported as “inactive”.
In the case of COc1ccc(S(=O)(=O)Nc2cccc3c2O[C@H](CN(C)Cc2ccc(Cl)c(Cl)c2)[C@@H](C)CN([C@@H](C)CO)C3=O)cc1, the cytotoxicity call is reported as “inactive”.
With COc1ccc(S(=O)(=O)N(C)C[C@H]2OCCCC[C@@H](C)Oc3ccc(NC(=O)Nc4ccc(C(F)(F)F)cc4)cc3C(=O)N([C@H](C)CO)C[C@H]2C)cc1 the cytotoxicity call was “active”.
In the case of C[C@H](CO)N1C[C@H](C)[C@@H](CN(C)C(=O)Nc2ccc3c(c2)OCO3)Oc2ccc(NC(=O)CCCN(C)C)cc2C1=O, the cytotoxicity call is reported as “inactive”.
For CCS(=O)(=O)Nc1ccc2c(c1)C(=O)N(C)C[C@H](OC)[C@@H](C)CN(Cc1ccccn1)[C@H](C)CO2, the cytotoxicity call was “inactive”.
In the case of C=CCOC(=O)[C@@H]1[C@H]2C(=O)O[C@H](c3ccccc3)[C@H](c3ccccc3)N2[C@H](c2ccc(OCCOC(=O)[C@H]3C[C@H]4C(=O)N[C@@H](CC(C)C)C(=O)N4[C@H]3c3cccc(OCCO)c3)cc2)[C@@]12C(=O)Nc1ccccc12, the cytotoxicity call is reported as “inactive”.
With C[C@H]1CN([C@@H](C)CO)C(=O)c2cc(NS(=O)(=O)c3cn(C)cn3)ccc2O[C@@H]1CN(C)S(=O)(=O)c1ccc(Cl)cc1 the cytotoxicity call was “inactive”.
C[C@H]1CN([C@@H](C)CO)C(=O)c2cc(C#CCN(C)C)cnc2O[C@@H]1CN(C)C(=O)Nc1cc(F)ccc1F was tested, and the cytotoxicity call was “inactive”.
For C[C@@H]1CCCCO[C@@H](CN(C)Cc2ccc(C(F)(F)F)cc2)[C@H](C)CN([C@@H](C)CO)C(=O)c2cc(NC(=O)Cc3ccccc3)ccc2O1, the cytotoxicity call was “inactive”.
CC(C)Cc1ccc(CN2CC[C@@H](N)C2)cc1 was tested, and the cytotoxicity call was “inactive”.
In the case of Cc1ccc(S(=O)(=O)Nc2ccc3c(c2)C(=O)N([C@H](C)CO)C[C@H](C)[C@H](CN(C)C(=O)Cc2ccccc2)OCCCC[C@H](C)O3)cc1, the cytotoxicity call is reported as “inactive”.
COc1ccc(S(=O)(=O)N(C)C[C@@H]2OCCCC[C@H](C)Oc3ccc(NC(=O)Nc4c(C)noc4C)cc3C(=O)N([C@H](C)CO)C[C@@H]2C)cc1 was tested, and the cytotoxicity call was “inactive”.
CN(C)Cc1cn(CC[C@@H]2CC[C@@H](NC(=O)Cc3cccnc3)[C@@H](CO)O2)nn1 was tested, and the cytotoxicity call was “inactive”.
O=C(c1ccco1)N1CCNCC1 was tested, and the cytotoxicity call was “inactive”.
With COc1ccc(NC(=O)Nc2ccc3c(c2)C(=O)N([C@H](C)CO)C[C@H](C)[C@H](CN(C)C(=O)CCC(F)(F)F)OCCCC[C@H](C)O3)cc1 the cytotoxicity call was “inactive”.
With COc1ccc(S(=O)(=O)N(C)C[C@@H]2OCCCC[C@@H](C)Oc3ccc(NC(=O)Nc4c(C)noc4C)cc3C(=O)N([C@@H](C)CO)C[C@H]2C)cc1 the cytotoxicity call was “inactive”.
With CC(C)(CO)Nc1ncnc(N)c1[N+](=O)[O-] the cytotoxicity call was “inactive”.
With C[C@@H]1CN([C@H](C)CO)C(=O)c2cc(NS(=O)(=O)c3ccc(F)cc3)ccc2O[C@@H]1CN(C)C(=O)Nc1ccc(C(F)(F)F)cc1 the cytotoxicity call was “inactive”.
In the case of COCC(=O)N1CC[C@]2(CC(C(=O)NCc3cnc(C)cn3)=NO2)C1, the cytotoxicity call is reported as “inactive”.
For CNCCCC12CCC(c3ccccc31)c1ccccc12.Cl, the cytotoxicity call was “active”.
